A selection: hits, their analogues and other compounds. The true share with any hit is near 12%.
PLK1 PBD inh: qHTS for Inhibitors of PLK1-PDB (polo-like kinase 1 - polo-box domain): Primary Screen; Serine/threonine-protein kinase PLK1 (Homo sapiens), P53350; Plk1 PBD binding of FITC phosphopeptide, fluorescence polarization; Potency, µM, without a hit: max response, negative = inhibition, actives largely listed as inhibitors; 360,000 tested, 2.8% active; further: series mostly up to about 57 µM; on the % scale 0 is the no-effect control and ±100 the full control effect; nearly all actives have a fitted effect of over 65% in size
BAZ2B block: qHTS Assay for Inhibitors of BAZ2B. Bromodomain adjacent to zinc finger domain protein 2B (Homo sapiens), Q9UIF8. AlphaScreen BAZ2B-H3K14Ac peptide displacement. Potency, µM (series often up to 114 µM), inactives show top-dose activity change, negative = inhibition, actives largely listed as inhibitors. AID 504333, 2011. 360,000 tested, 4.4% active; further: on the % scale 0 is the no-effect control and ±100 the full control effect; nearly all actives have a fitted effect of over 60% in size
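Multi-concentration screen (max 110 uM) measuring displacement of acetylated histone H3 peptide from BAZ2B by AlphaScreen, using 50 nM protein, 50 nM peptide and 10 ug/mL streptavidin donor plus Ni-chelate acceptor beads.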
Sfp inh: qHTS Assay for Inhibitors of Bacillus subtilis Sfp phosphopantetheinyl transferase (PPTase); Potency, µM, inactives show largest response in the series, negative = inhibition, usual class: inhibitors; 4'-phosphopantetheinyl transferase ffp (Bacillus subtilis), Q9F4F7; Biochemical Sfp PPTase activity, qHTS; 310,000 tested, 3.5% active;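 further: the enzyme is Sfp with the accession as filed and its product quenches rhodamine fluorescence; 0% = enzyme reaction without inhibitor and -100% = no enzyme wells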
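Compounds were incubated with enzyme (final 15 nM) for 15 min at room temperature before substrate addition started the reaction. Fluorescence at 525 nm excitation, 598 nm emission was recorded immediately and after 30 minutes.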
JMJD2A Tudor inh: qHTS Assay for Inhibitors of JMJD2A-Tudor Domain | Potency, µM (doses to about 114 µM), inactives show at the highest dose activity change, negative = inhibition, actives largely listed as inhibitors | AlphaScreen JMJD2A-Tudor / H3K4me3 peptide binding | AID 504339, 2011 | 390,000 tested, 4.4% active; further: on the % scale 0 is the no-effect control and ±100 the full control effect; nearly all actives have a fitted effect of over 50% in size
HP1b chromo inh: HTS for Inhibitors of HP1-beta Chromodomain Interactions with Methylated Histone Tails; Chromobox protein homolog 1 (Homo sapiens), P83916; AlphaScreen HP1-beta / biotin-H3K9me3 peptide binding; Potency, µM (highest dose often 114 µM), for inactives: at the highest dose activity change, negative = inhibition, usual class: inhibitors; 390,000 tested, 0.56% active; further: nearly all actives have a fitted effect of over 70% in size
Target sequence (P83916 whole entry, looked up): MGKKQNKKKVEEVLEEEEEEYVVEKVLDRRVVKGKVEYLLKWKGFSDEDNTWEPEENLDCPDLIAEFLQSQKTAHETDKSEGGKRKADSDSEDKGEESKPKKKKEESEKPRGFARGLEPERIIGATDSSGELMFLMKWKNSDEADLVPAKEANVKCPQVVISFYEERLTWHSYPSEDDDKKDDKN
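HP1-beta protein (50 nM final) preincubated 30 min at room temperature with biotinylated H3(1-18)K9me3 peptide (50 nM) in PBS pH 7.4, 0.01% Tween-20, then compound added for 30 min. AlphaScreen streptavidin donor/nickel chelate acceptor beads (10 ug/mL final), 30 min dark, luminescence read.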
G9a inh: qHTS Assay for Inhibitors of Histone Lysine Methyltransferase G9a; G9a H3K9 monomethylation, AlphaScreen, 2 h; 350,000 tested, 8.8% active; Histone-lysine N-methyltransferase EHMT2 (Homo sapiens), Q96KQ7; Potency, µM (highest dose often 102 µM), without a hit: top-dose activity, negative = inhibition, usual class: inhibitors; further: on the % scale 0 is the no-effect control and ±100 the full control effect; nearly all actives have a fitted effect of over 75% in size
Target sequence (Q96KQ7 913-1193 limits assumed): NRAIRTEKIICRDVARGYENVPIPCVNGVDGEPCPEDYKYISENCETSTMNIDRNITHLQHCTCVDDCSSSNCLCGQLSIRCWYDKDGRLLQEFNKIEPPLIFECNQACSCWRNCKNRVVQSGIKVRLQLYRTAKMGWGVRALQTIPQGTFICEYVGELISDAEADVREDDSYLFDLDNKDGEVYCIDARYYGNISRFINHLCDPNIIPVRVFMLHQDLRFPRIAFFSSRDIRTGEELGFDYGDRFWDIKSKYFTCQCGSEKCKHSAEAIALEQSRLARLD
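G9a (20 nM) preincubated 15 min RT with compounds, then 500 nM biotinylated H3K9 peptide and 20 uM SAM added; 2 h RT reaction. Monomethyl-H3K9 product detected by AlphaScreen with anti-H3K9me1 antibody, streptavidin donor and anti-rabbit IgG acceptor beads.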
* = called active by the depositor; ? = inconclusive; · = not tested or not shown; ! = a repeat was not active; [ ] = another dose, or the depositor's remark. The call rests on the fitted dose curve; in most records, active means well fitted curve in the direction sought with a large enough effect; inconclusive means small, poorly fitted or top-dose-only effect, or another doubt; inactive means no such curve, though single readings can be large; an effect the other way counts as inactive or inconclusive. Potency means the concentration at half of the fitted maximal effect.

SMILES | PLK1 PBD inh | BAZ2B block | Sfp inh | JMJD2A Tudor inh | HP1b chromo inh | G9a inh
CC1CCCCC1NC(=O)CSc1nncn1N (stereo unspecified) | 21µM* | -8% | 5% | -18%[11.4 µM] | ? | 5%[12.7 µM]
Cc1cc(N2CCOCC2)ccc1/C=C1\NC(=O)N(Cc2ccccc2)C1=O | -6% | -29% | 4% | -7% | 36% | 50µM*
CCCCNc1sc(S(=O)(=O)CCC)nc1S(=O)(=O)c1ccc(C)cc1 | · | 4% | · | -12% | 55% | -3%[59 µM]
Cc1ccc(S(=O)(=O)N2[C@@H](c3ccc(Cl)cc3)C(C(=O)O)=CC[C@H]2c2ccc(Cl)c(Cl)c2)cc1 | ? | ? | · | -31% | 18% | 20%[2.33 µM]
Cc1ccc(C2/C(=C(/O)c3ccc(Br)cc3)C(=O)C(=O)N2Cc2ccco2)o1 (stereo unspecified) | -28% | 1% | 3.5µM* | ? | 9% | 15%[59 µM]
O=C(O)c1cc(NN=C2c3ccccc3-c3ccccc32)ccc1Cl | ? | ? | -8% | -33% | -6%[57 µM] | 45µM*
S=c1[nH]nc(-c2cccnc2)n1/N=C/c1ccc(Br)s1 | ? | -36% | 4% | 5.6µM* | 56% | ?
Cc1ccc(CNC(=O)CN2C(=O)COc3ccccc32)cc1 | · | 3% | · | -4% | 30% | 2%[59 µM]
COC1=C(Nc2ccccc2OC)C(=O)c2ccccc2C1=O | 1% | 8.9µM* | -18% | 45µM* | 35µM* | -161%[59 µM]
Cc1c(Nc2nc3ccccc3nc2NS(=O)(=O)c2ccccc2)c(=O)n(-c2ccccc2)n1C | -11% | -5% | -7% | -14% | 12% | -35%[59 µM]
CCOc1ccc2[nH]c(=O)c(CN(Cc3ccco3)C(CC)c3nnnn3Cc3ccccc3)cc2c1 (stereo unspecified) | 0% | 2% | ? | -35% | 12% | 35µM*
Cc1ccccc1C(=O)Nc1ccc(OCc2cc(=O)n3ccccc3n2)cc1 | · | 8% | · | -10% | 19%[57 µM] | -12%[59 µM]
COc1ccccc1C1CCN(c2cc(O)ccc2[N+](=O)[O-])CC1 | -5% | 25µM* | 4% | 50µM* | ? | ·
O=C(CC1CCCC1)NNC(=O)c1ccc(Br)cc1 | -16% | 7% | · | -21% | 19% | 21%[12.7 µM]
CCN(CC)S(=O)(=O)c1cccc(C(=O)OCC(=O)N2CC(=O)Nc3ccccc32)c1 | -10% | -19% | 6% | -21% | 1% | 20µM*
CSC1=C(C#N)C2(CCCCC2)C(C(=O)Nc2ccccc2)=C(C)N1 | -8% | · | · | -27% | 18% | ·
CCOc1ccc2nc3sc(C(=O)N4CCOCC4)c(N)c3cc2c1 | -9% | -37% | 32µM* | -15% | 11% | ?
COc1ccc(-c2oc3ncn4nc(-c5ccccc5O)nc4c3c2-c2ccc(OC)cc2)cc1 | · | 5% | · | 5% | 20% | 18%[59 µM]
COc1ccc(N2CCN(CCNS(=O)(=O)c3cccc4nsnc34)CC2)cc1 | 27µM* | -39% | 20% | -18%[11.4 µM] | -30% | ?
COc1ccc(N(C(C)C(=O)NN=C2CCCCCCC2)S(C)(=O)=O)cc1 (stereo unspecified) | 27µM* | 4% | 6% | -31% | 13% | 4%
Cc1ccc(Cn2cc(/C=C(/C#N)C(=O)Nc3cccc(Cl)c3)c3ccccc32)cc1 | · | 2% | · | -14% | 26% | 6%[59 µM]
CCOC(=O)C1=C(C)N(c2ccc(C)cc2)C(=O)/C1=C\c1ccc(O)c(OC)c1 | -11% | 45µM* | 45µM* | 8.9µM* | ? | ·
COc1c2ccoc2nc2c(OC)c(O[C@@H]3O[C@H](C)[C@@H](O)[C@@H](O)[C@H]3O)ccc12 | · | · | 6% | · | · | ·
Nc1ccc(SC(F)(F)F)cc1 | -14% | 5% | -4% | 1% | 29% | 50µM*
Nc1nc(=S)c2ncn([C@H]3O[C@@H](CO)[C@@H](O)[C@@H]3O)c2[nH]1 | · | · | 11µM* | · | · | ?
SMILES | PLK1 PBD inh | BAZ2B block | Sfp inh | JMJD2A Tudor inh | HP1b chromo inh | G9a inh
CCOC(=O)C1=C(CN2c3ccccc3CC2C)NC(=O)NC1c1ccccc1 (stereo unspecified) | -8% | 50µM* | -6% | ? | ? | ?
CC1CCCC(NC(=O)CN2CCN(S(=O)(=O)c3cccs3)CC2)C1C (stereo unspecified) | 2% | 11% | · | -9% | 40% | 5%[2.33 µM]
O=C(NCc1ccco1)C1CCCN(c2nnc(-n3cccc3)s2)C1 (stereo unspecified) | ? | ? | 4% | 56µM* | ? | -5%
O=C1c2cccnc2-c2ncccc21 | -2% | 2% | -3% | -5% | 21% | ·
O=C1CC(C(=O)Nc2cccc(Cl)c2)n2ncnc2N1 (stereo unspecified) | 3% | -14% | 20% | -10% | 34% | -3%
COc1c(O)cc2c(c1O)[C@@H]1O[C@@H](CO)[C@@H](O)[C@@H](O)[C@@H]1OC2=O | · | · | -2% | · | · | 22%[21.5 µM]
COc1cc2c(=O)n(Cc3ccccc3)c(=O)n(CC(=O)Nc3cc(C(F)(F)F)ccc3Cl)c2cc1OC | · | 39% | · | -11% | 47% | 28%[59 µM]
CCOc1ccc2cc(C#N)c(SCC(=O)OCc3ccccc3)nc2c1 | · | · | · | 23% | 43% | ·
Cc1cc(-c2n[nH]c(=S)n2/N=C/c2ccc(Br)s2)n[nH]1 | -27% | -37% | -20% | 13µM* | -25% | ?
Cc1cccc(OCC(=O)Nc2nnc(-c3ccco3)s2)c1 | -14% | -32% | -9% | -3% | 35% | 50µM*
O=[N+]([O-])c1ccccc1/C=C/c1ccc2ccccc2n1 | 27µM* | ? | -11% | 40µM* | -12% | ·
Cc1ccc(NC(=O)c2cccc3c2C(=O)N(C2CCCCC2)C3)c(Cl)c1 | 0% | -18%[57.1 µM] | 11% | -10% | 50% | -3%
CN(C)S(=O)(=O)c1cccc(CNCC2COc3ccccc3O2)c1 (stereo unspecified) | -3% | 32µM* | -22% | 18µM* | 50µM* | 9%
CC1CCCCC1NC(=O)CSc1nncs1 (stereo unspecified) | -3% | 5% | -5% | 0% | 71% | 17%
NC(=O)[C@@H]1CCCNc2c(I)cc([N+](=O)[O-])cc2C(=O)N[C@@H](Cc2ccccc2)C(=O)N[C@@H](Cc2cnc[nH]2)C(=O)N1 | 2% | 50µM* | -5% | ? | 8% | 8.9µM*
Cc1c(Cl)cccc1NC(c1ccc(F)cc1)c1nnc(-c2ccccc2)o1 (stereo unspecified) | · | 3% | · | 15% | 85% | 20%[59 µM]
CCN1CCN(CC(O)COc2cccc(OC)c2)CC1 (stereo unspecified) | 1% | -4% | 11% | -29% | 25% | 56µM*
CCOC(=O)N1CCN(C(=O)CSc2nc3c(cnn3-c3ccc(C)cc3)c(=O)[nH]2)CC1 | -4% | -1% | 6% | -8% | 53% | ?
COc1ccc(C2NN=C(c3c[nH]c4ccccc34)C2O)cc1 (stereo unspecified) | -25% | ? | 56µM* | ? | 0% | 22µM*
